These results are taken from PubChem BioAssay (NCI).

Each structure is given as a SMILES string. Compounds without any hit were thinned out: in the full panel of roughly 83,000, 20% have a hit.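 Cell lines were cultured in 96-well plates, exposed to a single compound concentration, and assessed for percent growth 48 hours later.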 A number with no mark means an inactive call. Activity calls are given as the source filed them. Rule for the calls: active = growth percent below 10; inactive = the rest.

Among the test systems are HCT-15 colon; HT29 colon; SNB-75 CNS; SNB-19 CNS; U251 CNS; PC-3 prostate; SK-MEL-5 melanoma; UACC-62 melanoma; LOX IMVI melanoma; SK-MEL-28 melanoma.
Assay in all cases: NCI-60 one-dose screen, 48 h (100 = growth as untreated, 0 = no growth, -100 = all killed)
Holding throughout (conditions): 10 µM unless noted

As for `C=C(C)[C@@H]1CC[C@]2(C)[C@H](CC[C@@H]3[C@@H]([C@@](C)(O)CCC=C(C)C)CC[C@]32C)[C@@]1(C)CCC(=O)N1CCN(C)CC1`, the growth is -92.8% [100 µM] (active) in the test on HCT-15 colon; -70.8% [100 µM] (active) with HT29 colon; -92.5% [100 µM] (active) in the test with SNB-75 CNS; -95.3% [100 µM] (active) in the test with SNB-19 CNS; -78.6% [100 µM] (active) with U251 CNS; -61.8% [100 µM] (active) in the test with PC-3 prostate. Further, the growth is -99.1% [100 µM] (active) in the test with SK-MEL-5 melanoma, -95.2% [100 µM] (active) in the test with UACC-62 melanoma, -100% [100 µM] (active) in the test with LOX IMVI melanoma and -92.1% [100 µM] (active) with SK-MEL-28 melanoma.

For the compound `C=C(C)[C@@H]1CC[C@]2(C(=O)NCCNCCNCCN)CC[C@]3(C)[C@H](CC[C@@H]4[C@@]5(C)CC[C@H](O)C(C)(C)[C@@H]5CC[C@]43C)[C@@H]12`, the growth is -24.8% [100 µM] (active) with HCT-15 colon; -39.6% [100 µM] (active) in the test with HT29 colon; -79.3% [100 µM] (active) in the test on SNB-75 CNS; -74.5% [100 µM] (active) in the test on SNB-19 CNS; -71.6% [100 µM] (active) in the test on U251 CNS; 1.07% [100 µM] (active) in the test with PC-3 prostate. Besides, the growth with SK-MEL-5 melanoma is -90.1% [100 µM] (active); with UACC-62 melanoma, -100% [100 µM] (active); in the test on LOX IMVI melanoma, -41% [100 µM] (active); with SK-MEL-28 melanoma, -98.7% [100 µM] (active).

With `O=C(Nc1ccccc1)Nc1ccc(C(=O)/C=C/c2ccc(N3CCCC3)cc2)cc1`, the growth is 56.8% with HCT-15 colon; 69.5% in the test on HT29 colon; 41% in the test with SNB-75 CNS; 68% with SNB-19 CNS; 66% in the test on U251 CNS; 59.9% in the test with PC-3 prostate. Besides, the growth was 45% in the test with SK-MEL-5 melanoma, 42.2% in the test on UACC-62 melanoma, 85.6% in the test with LOX IMVI melanoma and 51.1% with SK-MEL-28 melanoma.

In the case of `C=C(C)[C@@H]1CC[C@]2(C)[C@H](CC[C@@H]3[C@@H]([C@@](C)(O)CCC=C(C)C)CC[C@]32C)[C@@]1(C)CCC(=O)O`, the growth was -15.9% [100 µM] (active) with HCT-15 colon; 2.65% [100 µM] (active) with HT29 colon; -37.5% [100 µM] (active) in the test on SNB-75 CNS; -32.8% [100 µM] (active) with SNB-19 CNS; -16.7% [100 µM] (active) in the test with U251 CNS; 5.99% [100 µM] (active) in the test on PC-3 prostate. Moreover, the growth was -88.2% [100 µM] (active) with SK-MEL-5 melanoma, -75.3% [100 µM] (active) with UACC-62 melanoma, -100% [100 µM] (active) with LOX IMVI melanoma and -83% [100 µM] (active) with SK-MEL-28 melanoma.

As to `C=C(C)[C@@H]1CC[C@]2(C(=O)OC)CC[C@]3(C)[C@H](CC[C@@H]4[C@@](C)(CCc5nn[nH]n5)[C@H](C(=C)C)CC[C@]43C)[C@@H]12`, the growth in the test on HCT-15 colon was 6.32% [100 µM] (active); with HT29 colon, -16.1% [100 µM] (active); in the test on SNB-75 CNS, -77.8% [100 µM] (active); in the test with SNB-19 CNS, -5.69% [100 µM] (active); with U251 CNS, -26.5% [100 µM] (active); with PC-3 prostate, 5.02% [100 µM] (active). Besides, the growth with SK-MEL-5 melanoma is -73.7% [100 µM] (active); in the test with UACC-62 melanoma, -72.8% [100 µM] (active); in the test on LOX IMVI melanoma it was -90.9% [100 µM] (active); in the test with SK-MEL-28 melanoma, -63% [100 µM] (active).

`CCCCCCCCCN(CCCCCCCCC)C(C)C(=O)c1ccc2cc(Br)c3ccccc3c2c1` (stereo not given): the growth is 47.1% with HCT-15 colon; 30.1% in the test on HT29 colon; 84.5% in the test on SNB-75 CNS; 92% with SNB-19 CNS; 70.9% with U251 CNS; 75.2% in the test on PC-3 prostate. Further, the growth with SK-MEL-5 melanoma is 88.5%; in the test on UACC-62 melanoma, 92.8%; with LOX IMVI melanoma, 63.9%; with SK-MEL-28 melanoma it was 109%.

For the compound `O=C(O)c1cn(C2CC2)c2cc(N3CCN(Cc4c(O)ccc5ccccc45)CC3)c(F)cc2c1=O`, the growth in the test on HCT-15 colon is 5.61% (active); in the test with HT29 colon, -46.7% (active); with SNB-75 CNS, -20.8% (active); in the test on SNB-19 CNS, 83.1%; in the test on U251 CNS it was 37.5%; in the test on PC-3 prostate it was 36.1%. The growth in the test on SK-MEL-5 melanoma was 58.4%; in the test with UACC-62 melanoma it was 38.8%; in the test with LOX IMVI melanoma, 37.1%; in the test on SK-MEL-28 melanoma it was 27.8%.

With `C[C@@H]1C[C@H]2C(=O)O[C@@H](C)[C@H](NC(=O)[C@H](Cc3cc(F)cc(F)c3)NC(=O)Nc3ccc(Cl)cc3F)C(=O)N3C[C@H](O)C[C@H]3C(=O)N3CCN(C)C[C@H]3C(=O)N[C@@H](C)C(=O)N2C1`, the growth is 107% with HCT-15 colon; 32.5% with HT29 colon; 22.8% with SNB-75 CNS; 20.3% with SNB-19 CNS; 21.1% in the test on U251 CNS; 18.1% in the test on PC-3 prostate. Besides, the growth with SK-MEL-5 melanoma was 64.6%; in the test on UACC-62 melanoma it was 31.1%; in the test on LOX IMVI melanoma, 43.4%; with SK-MEL-28 melanoma, 41.3%.

Regarding `O=C(CSc1nccc(Nc2ccc(S(=O)(=O)Nc3ccccn3)cc2)n1)c1ccc(Cl)cc1`, the growth was 99.9% in the test with HCT-15 colon; 107% in the test with HT29 colon; 101% in the test on SNB-75 CNS; 97.1% in the test with SNB-19 CNS; 93.9% in the test with U251 CNS; 84.3% with PC-3 prostate. Besides, the growth with SK-MEL-5 melanoma was 70.8%; in the test with UACC-62 melanoma it was 82.4%; in the test on LOX IMVI melanoma, 87.6%; in the test with SK-MEL-28 melanoma, 118%.

As for `Cc1cc(-c2ccc(N=Nc3c(S(=O)(=O)O)cc4cc(S(=O)(=O)O)cc(N)c4c3O)c(C)c2)ccc1N=Nc1cc(S(=O)(=O)O)c2ccccc2c1O`, the growth was 104% with HCT-15 colon; 100% in the test on HT29 colon; 98.5% in the test with SNB-75 CNS; 94.4% with SNB-19 CNS; 99.5% with U251 CNS; 96.9% in the test on PC-3 prostate. The growth in the test with SK-MEL-5 melanoma is 100%; with UACC-62 melanoma it was 93.6%; with LOX IMVI melanoma it was 106%; in the test on SK-MEL-28 melanoma it was 107%.

Regarding `Fc1cc2[nH]ncc2c2c3c(c(-c4cn[nH]c4C(F)(F)F)nc12)C1CCC3C1` (stereo not given), the growth in the test on HCT-15 colon is 9.48% (active); in the test on HT29 colon, 13%; in the test with SNB-75 CNS, -4.22% (active); with SNB-19 CNS, 10.1%; in the test with U251 CNS, 4.85% (active); with PC-3 prostate it was 14%. The growth was -28.8% (active) in the test with SK-MEL-5 melanoma, -18.5% (active) in the test with UACC-62 melanoma, 0.44% (active) with LOX IMVI melanoma and -0.348% (active) with SK-MEL-28 melanoma.

On to `Cc1cc(C)nc(SCC(=O)Nc2cccc(N=Cc3ccccc3O)c2)n1`, for which the growth with HCT-15 colon is 105%; with HT29 colon, 101%; with SNB-75 CNS it was 81.9%; in the test with SNB-19 CNS, 93%; with U251 CNS it was 94.9%; with PC-3 prostate it was 90.3%. Also, the growth in the test with SK-MEL-5 melanoma was 103%; with UACC-62 melanoma, 94.1%; in the test on LOX IMVI melanoma, 103%; with SK-MEL-28 melanoma, 106%.
